Test results: paper PMC11062922 (Nature Chemical Biology, 2023)
Where two headings read alike, the source gives them in different places.

Assays:
Settings in all cases: read-out: apparent Kd, n = 1
[1] = system: MAP2K2
[2] = system: MAP2K6
[3] = system: MAP4K2
[4] = compound concentrations:100 nM and 1000 nM (sheet 'Lestaurtinib' of Supplementary Table 1),run:Lestaurtinib_02752_R3,Plate:MR025
[5] = compound concentrations:100 nM and 1000 nM (sheet 'Lestaurtinib' of Supplementary Table 1),run:Lestaurtinib_02765_R1,Plate:MR026
[6] = compound concentrations:100 nM and 1000 nM (sheet 'Lestaurtinib' of Supplementary Table 1),run:Lestaurtinib_02768_R1,Plate:MR028
[7] = compound concentrations:100 nM and 1000 nM (sheet 'Lestaurtinib' of Supplementary Table 1),run:Lestaurtinib_02795_R1,Plate:MR022
[8] = compound concentrations:100 nM and 1000 nM (sheet 'Lestaurtinib' of Supplementary Table 1),run:Lestaurtinib_02802_R2,Plate:MR029
[9] = compound concentrations:100 nM and 1000 nM (sheet 'Lestaurtinib' of Supplementary Table 1),run:Lestaurtinib_02802_R3,Plate:MR029
[10] = compound concentrations:100 nM and 1000 nM (sheet 'Lestaurtinib' of Supplementary Table 1),run:Lestaurtinib_03252_R2,Plate:MR032
[11] = compound concentrations:100 nM and 1000 nM (sheet 'Lestaurtinib' of Supplementary Table 1),run:Lestaurtinib_02339_R2,Plate:MR001
[12] = compound concentrations:100 nM and 1000 nM (sheet 'Lestaurtinib' of Supplementary Table 1),run:Lestaurtinib_02364_R2,Plate:MR002

## Lestaurtinib
[1]; [4]
  potency estimated from few doses: 1310 nM
[1]; [5]
  potency estimated from few doses: 722 nM
[1]; compound concentrations:100 nM and 1000 nM (sheet 'Lestaurtinib' of Supplementary Table 1),run:Lestaurtinib_02766_R2,Plate:MR027
  potency estimated from few doses: 959 nM
[1]; compound concentrations:100 nM and 1000 nM (sheet 'Lestaurtinib' of Supplementary Table 1),run:Lestaurtinib_02766_R3,Plate:MR027
  potency estimated from few doses: 1320 nM
[1]; [6]
  potency estimated from few doses: 1590 nM
[1]; [7]
  potency estimated from few doses: 925 nM
[1]; compound concentrations:100 nM and 1000 nM (sheet 'Lestaurtinib' of Supplementary Table 1),run:Lestaurtinib_02795_R2,Plate:MR022
  potency estimated from few doses: 722 nM
[1]; [8]
  potency estimated from few doses: 958 nM
[1]; [9]
  potency estimated from few doses: 1490 nM
[1]; compound concentrations:100 nM and 1000 nM (sheet 'Lestaurtinib' of Supplementary Table 1),run:Lestaurtinib_02896_R2,Plate:MR030
  potency estimated from few doses: 744 nM
[1]; compound concentrations:100 nM and 1000 nM (sheet 'Lestaurtinib' of Supplementary Table 1),run:Lestaurtinib_02896_R3,Plate:MR030
  potency estimated from few doses: 804 nM
[1]; compound concentrations:100 nM and 1000 nM (sheet 'Lestaurtinib' of Supplementary Table 1),run:Lestaurtinib_03172_R3,Plate:MR031
  potency estimated from few doses: 475 nM
[1]; [10]
  potency estimated from few doses: 790 nM
[1]; compound concentrations:100 nM and 1000 nM (sheet 'Lestaurtinib' of Supplementary Table 1),run:Lestaurtinib_03260_R2,Plate:MR033
  potency estimated from few doses: 1600 nM
[2]; [11]
  potency estimated from few doses: 162 nM
[2]; compound concentrations:100 nM and 1000 nM (sheet 'Lestaurtinib' of Supplementary Table 1),run:Lestaurtinib_02339_R3,Plate:MR001
  potency estimated from few doses: 96.9 nM
[2]; [12]
  potency estimated from few doses: 135 nM
[2]; compound concentrations:100 nM and 1000 nM (sheet 'Lestaurtinib' of Supplementary Table 1),run:Lestaurtinib_02367_R1,Plate:MR003
  potency estimated from few doses: 158 nM
[2]; compound concentrations:100 nM and 1000 nM (sheet 'Lestaurtinib' of Supplementary Table 1),run:Lestaurtinib_02367_R2,Plate:MR003
  potency estimated from few doses: 190 nM
[2]; compound concentrations:100 nM and 1000 nM (sheet 'Lestaurtinib' of Supplementary Table 1),run:Lestaurtinib_02367_R3,Plate:MR003
  potency estimated from few doses: 165 nM
[2]; compound concentrations:100 nM and 1000 nM (sheet 'Lestaurtinib' of Supplementary Table 1),run:Lestaurtinib_02381_R1,Plate:MR004
  potency estimated from few doses: 175 nM
[2]; compound concentrations:100 nM and 1000 nM (sheet 'Lestaurtinib' of Supplementary Table 1),run:Lestaurtinib_02407_R2,Plate:MR005
  potency estimated from few doses: 137 nM
[2]; compound concentrations:100 nM and 1000 nM (sheet 'Lestaurtinib' of Supplementary Table 1),run:Lestaurtinib_02422_R3,Plate:MR006
  potency estimated from few doses: 151 nM
[2]; compound concentrations:100 nM and 1000 nM (sheet 'Lestaurtinib' of Supplementary Table 1),run:Lestaurtinib_02437_R1,Plate:MR007
  potency estimated from few doses: 184 nM
[2]; compound concentrations:100 nM and 1000 nM (sheet 'Lestaurtinib' of Supplementary Table 1),run:Lestaurtinib_02437_R2,Plate:MR007
  potency estimated from few doses: 189 nM
[2]; compound concentrations:100 nM and 1000 nM (sheet 'Lestaurtinib' of Supplementary Table 1),run:Lestaurtinib_02437_R3,Plate:MR007
  potency estimated from few doses: 22.9 nM
[2]; compound concentrations:100 nM and 1000 nM (sheet 'Lestaurtinib' of Supplementary Table 1),run:Lestaurtinib_02438_R3,Plate:MR008
  potency estimated from few doses: 132 nM
[2]; compound concentrations:100 nM and 1000 nM (sheet 'Lestaurtinib' of Supplementary Table 1),run:Lestaurtinib_02443_R2,Plate:MR009
  potency estimated from few doses: 140 nM
[2]; compound concentrations:100 nM and 1000 nM (sheet 'Lestaurtinib' of Supplementary Table 1),run:Lestaurtinib_02473_R1,Plate:MR010
  potency estimated from few doses: 176 nM
[2]; compound concentrations:100 nM and 1000 nM (sheet 'Lestaurtinib' of Supplementary Table 1),run:Lestaurtinib_02473_R2,Plate:MR010
  potency estimated from few doses: 144 nM
[2]; compound concentrations:100 nM and 1000 nM (sheet 'Lestaurtinib' of Supplementary Table 1),run:Lestaurtinib_02482_R1,Plate:MR011
  potency estimated from few doses: 212 nM
[2]; compound concentrations:100 nM and 1000 nM (sheet 'Lestaurtinib' of Supplementary Table 1),run:Lestaurtinib_02482_R3,Plate:MR011
  potency estimated from few doses: 254 nM
[2]; compound concentrations:100 nM and 1000 nM (sheet 'Lestaurtinib' of Supplementary Table 1),run:Lestaurtinib_02487_R1,Plate:MR012
  potency estimated from few doses: 142 nM
[2]; compound concentrations:100 nM and 1000 nM (sheet 'Lestaurtinib' of Supplementary Table 1),run:Lestaurtinib_02487_R2,Plate:MR012
  potency estimated from few doses: 190 nM
[2]; compound concentrations:100 nM and 1000 nM (sheet 'Lestaurtinib' of Supplementary Table 1),run:Lestaurtinib_02487_R3,Plate:MR012
  potency estimated from few doses: 157 nM
[2]; compound concentrations:100 nM and 1000 nM (sheet 'Lestaurtinib' of Supplementary Table 1),run:Lestaurtinib_02496_R1,Plate:MR013
  potency estimated from few doses: 146 nM
[2]; compound concentrations:100 nM and 1000 nM (sheet 'Lestaurtinib' of Supplementary Table 1),run:Lestaurtinib_02496_R2,Plate:MR013
  potency estimated from few doses: 132 nM
[2]; compound concentrations:100 nM and 1000 nM (sheet 'Lestaurtinib' of Supplementary Table 1),run:Lestaurtinib_02566_R1,Plate:MR014
  potency estimated from few doses: 207 nM
[2]; compound concentrations:100 nM and 1000 nM (sheet 'Lestaurtinib' of Supplementary Table 1),run:Lestaurtinib_02566_R2,Plate:MR014
  potency estimated from few doses: 121 nM
[2]; compound concentrations:100 nM and 1000 nM (sheet 'Lestaurtinib' of Supplementary Table 1),run:Lestaurtinib_02572_R2,Plate:MR015
  potency estimated from few doses: 149 nM
[2]; compound concentrations:100 nM and 1000 nM (sheet 'Lestaurtinib' of Supplementary Table 1),run:Lestaurtinib_02572_R3,Plate:MR015
  potency estimated from few doses: 193 nM
[2]; compound concentrations:100 nM and 1000 nM (sheet 'Lestaurtinib' of Supplementary Table 1),run:Lestaurtinib_02577_R2,Plate:MR016
  potency estimated from few doses: 158 nM
[2]; compound concentrations:100 nM and 1000 nM (sheet 'Lestaurtinib' of Supplementary Table 1),run:Lestaurtinib_02584_R3,Plate:MR017
  potency estimated from few doses: 243 nM
[2]; compound concentrations:100 nM and 1000 nM (sheet 'Lestaurtinib' of Supplementary Table 1),run:Lestaurtinib_02601_R1,Plate:MR018
  potency estimated from few doses: 172 nM
[2]; compound concentrations:100 nM and 1000 nM (sheet 'Lestaurtinib' of Supplementary Table 1),run:Lestaurtinib_02601_R3,Plate:MR018
  potency estimated from few doses: 321 nM
[2]; compound concentrations:100 nM and 1000 nM (sheet 'Lestaurtinib' of Supplementary Table 1),run:Lestaurtinib_02606_R2,Plate:MR019
  potency estimated from few doses: 140 nM
[2]; compound concentrations:100 nM and 1000 nM (sheet 'Lestaurtinib' of Supplementary Table 1),run:Lestaurtinib_02606_R3,Plate:MR019
  potency estimated from few doses: 180 nM
[2]; compound concentrations:100 nM and 1000 nM (sheet 'Lestaurtinib' of Supplementary Table 1),run:Lestaurtinib_02624_R2,Plate:MR020
  potency estimated from few doses: 154 nM
[2]; compound concentrations:100 nM and 1000 nM (sheet 'Lestaurtinib' of Supplementary Table 1),run:Lestaurtinib_02624_R3,Plate:MR020
  potency estimated from few doses: 149 nM
[2]; compound concentrations:100 nM and 1000 nM (sheet 'Lestaurtinib' of Supplementary Table 1),run:Lestaurtinib_02724_R1,Plate:MR021
  potency estimated from few doses: 141 nM
[2]; compound concentrations:100 nM and 1000 nM (sheet 'Lestaurtinib' of Supplementary Table 1),run:Lestaurtinib_02724_R2,Plate:MR021
  potency estimated from few doses: 113 nM
[2]; compound concentrations:100 nM and 1000 nM (sheet 'Lestaurtinib' of Supplementary Table 1),run:Lestaurtinib_02724_R3,Plate:MR021
  potency estimated from few doses: 151 nM
[2]; compound concentrations:100 nM and 1000 nM (sheet 'Lestaurtinib' of Supplementary Table 1),run:Lestaurtinib_02741_R1,Plate:MR023
  potency estimated from few doses: 92.6 nM
[2]; compound concentrations:100 nM and 1000 nM (sheet 'Lestaurtinib' of Supplementary Table 1),run:Lestaurtinib_02741_R2,Plate:MR023
  potency estimated from few doses: 113 nM
[2]; compound concentrations:100 nM and 1000 nM (sheet 'Lestaurtinib' of Supplementary Table 1),run:Lestaurtinib_02741_R3,Plate:MR023
  potency estimated from few doses: 130 nM
[2]; compound concentrations:100 nM and 1000 nM (sheet 'Lestaurtinib' of Supplementary Table 1),run:Lestaurtinib_02748_R2,Plate:MR024
  potency estimated from few doses: 231 nM
[2]; compound concentrations:100 nM and 1000 nM (sheet 'Lestaurtinib' of Supplementary Table 1),run:Lestaurtinib_02748_R3,Plate:MR024
  potency estimated from few doses: 190 nM
[2]; [4]
  potency estimated from few doses: 175 nM
[2]; [5]
  potency estimated from few doses: 218 nM
[2]; compound concentrations:100 nM and 1000 nM (sheet 'Lestaurtinib' of Supplementary Table 1),run:Lestaurtinib_02765_R2,Plate:MR026
  potency estimated from few doses: 200 nM
[2]; compound concentrations:100 nM and 1000 nM (sheet 'Lestaurtinib' of Supplementary Table 1),run:Lestaurtinib_02765_R3,Plate:MR026
  potency estimated from few doses: 115 nM
[2]; [6]
  potency estimated from few doses: 183 nM
[2]; [7]
  potency estimated from few doses: 143 nM
[2]; [8]
  potency estimated from few doses: 180 nM
[2]; [9]
  potency estimated from few doses: 440 nM
[2]; compound concentrations:100 nM and 1000 nM (sheet 'Lestaurtinib' of Supplementary Table 1),run:Lestaurtinib_03172_R1,Plate:MR031
  potency estimated from few doses: 154 nM
[2]; [10]
  potency estimated from few doses: 296 nM
[2]; compound concentrations:100 nM and 1000 nM (sheet 'Lestaurtinib' of Supplementary Table 1),run:Lestaurtinib_03260_R1,Plate:MR033
  potency estimated from few doses: 161 nM
[2]; compound concentrations:100 nM and 1000 nM (sheet 'Lestaurtinib' of Supplementary Table 1),run:Lestaurtinib_03260_R3,Plate:MR033
  potency estimated from few doses: 140 nM
[3]; compound concentrations:100 nM and 1000 nM (sheet 'Lestaurtinib' of Supplementary Table 1),run:Lestaurtinib_02339_R1,Plate:MR001
  potency estimated from few doses: 329 nM
[3]; [11]
  potency estimated from few doses: 231 nM
[3]; compound concentrations:100 nM and 1000 nM (sheet 'Lestaurtinib' of Supplementary Table 1),run:Lestaurtinib_02364_R1,Plate:MR002
  potency estimated from few doses: 180 nM
[3]; [12]
  potency estimated from few doses: 196 nM
